Among the data in PubChem BioAssay AID463195 (Sanford-Burnham Center for Chemical Genomics, 2010) are inhibition values, retold here.

SMILES strings stand for the structures. Hit rate of the full screen: of about 330,000 compounds, about 4,600 (1.4%) were called active.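 How the source made its calls: active means inhibition of 40% or more at the single tested concentration; inactive means the rest.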 The entries come from a sample that favours actives as a whole.

A word on the inhibition: it is the drop in the measured response relative to a control, in per cent.

The experiment in a line: growth inhibitors of isogenic TIM10 control yeast, primary screen, counter-screen for tim10-1 yeast inhibitor project, luminescence, uHTS (AID 463195).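 Further: wild-type TIM10 isogenic control strain grown at permissive 25 °C; 0% = DMSO yeast wells and 100% = minimal medium wells without yeast.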 The settings on record: S. cerevisiae TIM10 strain growth, BacTiter-Glo luminescence, 24 h; at 10 µM; active compounds read high. Background: The purpose of a counterscreen is to sort out artefacts and off-target activity.
For the compound `Cc1c(CNCCc2ccccc2)c(C(=O)O)c(C)n1-c1ccccc1`, the inhibition is -4.69% (inactive).
For `N#C/C(=C(\O)C(F)(F)F)c1nnc2n1CCCCC2`, the inhibition is -10.3% (inactive).
For `NS(=O)(=O)c1ccc(CCNC(=O)CCCn2c(SCC(=O)N3CCCC3)nc3ccsc3c2=O)cc1` the value was -3.82% (inactive).
With `NC(=O)C[n+]1cccc(C(N)=O)c1`, the inhibition was 13.2% (inactive).
For `COc1ccc(-n2cnc3cc(NCc4ccco4)ccc32)cc1` the value was 35.3% (inactive); for `CCOC(=O)CNC(=O)CSc1ncccc1-c1nc2ccccc2[nH]1`, 97.9% (active); for `Cn1cccc1Cc1nnc(SCC(=O)NCCc2ccccc2)n1-c1ccc(F)cc1`, 10.2% (inactive).
Under `COCCNC(=O)/C(C#N)=C/c1cccc(OCc2ccccc2)c1` stands 55.7% (active); under `COc1ccc(N2C(=O)C(CC(=O)Nc3ccc(F)cc3)N(CCc3cccs3)C2=O)cc1` (stereo not drawn), 27.1% (inactive); under `COc1cc(NC(=O)C2CC(c3ccccc3O)=NO2)c(OC)cc1Cl` (stereo not drawn), -3.49% (inactive).
Consider `CN(C)c1ccnc2sc(C(=O)c3ccccc3)c(N)c12`, for which the inhibition was 40.4% (active).
Under `O=C(COc1ccccc1Cl)Nc1ccccc1C(=O)NC1CC1` stands 4.12% (inactive); under `CCOC(=O)c1[nH]c2c(c1-c1ccccc1)C(=O)CC(c1ccc(Cl)cc1)C2` (stereo not drawn), 3.98% (inactive); under `O=C(CN1CCN(S(=O)(=O)c2ccc3ccccc3c2)CC1)NC(=O)NC1CCCCC1`, 44.2% (active).
For `CC(=O)N/C(=C\c1ccc(F)cc1)C(=O)NC(Cc1ccccc1)C(=O)O` (stereo not drawn) the value was -0.026% (inactive); for `COC(=O)c1ccc(COc2cc([N+](=O)[O-])cc3cccnc23)cc1`, -32.2% (inactive); for `Cc1ccc(-c2noc(C3CCCN(C(=O)c4cccc(Cl)c4)C3)n2)o1` (stereo not drawn), -12.1% (inactive).
For `O=C(Nc1ccc2oc(-c3ccccc3F)nc2c1)c1ccco1` the value was 67.2% (active); for `S=C(Nc1ccc(Br)cc1)NC1CCN(Cc2ccccc2)CC1`, -24.3% (inactive); for `Cn1cc(CCC(=O)NC2CC2)c2ccccc21`, 4.31% (inactive).
Consider `COc1ccc2c(c1)c(C(=O)N/N=C/c1cccs1)c(C)n2C`, for which the inhibition was 24% (inactive).
With `CCC1C/C(=C/c2cccs2)C(=O)/C(=C/c2cccs2)C1` (stereo not drawn), the inhibition was 8.85% (inactive).
Under `O=C(Nc1ccc(NC(=O)c2cccs2)cc1)c1ccc2ccccc2c1` stands -15.3% (inactive); under `Cc1cccc(NC(=O)CCn2c(=O)oc3ccccc32)c1`, -10% (inactive); under `O=C(Nc1ccccc1)/C(=C\c1ccco1)NC(=O)c1ccco1`, -2.56% (inactive).
Under `O=C(NCc1ccc(Cl)cc1)NCc1ccc(Cl)cc1` stands -12.6% (inactive); under `COc1ccc(S(=O)(=O)N2CCN(C(C)C(=O)Nc3ccc(C(C)C)cc3)CC2)cc1` (stereo not drawn), 44.9% (active); under `COc1ccccc1C(=O)CSc1cccc[n+]1[O-]`, -4.59% (inactive).
Under `Cc1nn(Cc2ccccc2)c(C)c1C(=O)N1CCN(CC(=O)Nc2ccccc2Cl)CC1` stands 16.3% (inactive); under `Cc1cc(C)c2c(-c3ccc(F)cc3)c(C#N)c(=O)n(C)c2n1`, 11.3% (inactive).
In the case of `Cc1noc(C)c1S(=O)(=O)Nc1ccc(C(=O)N2CCN(c3ccc(F)cc3)CC2)cc1`, the inhibition is 3.71% (inactive).
Under `CN(CC(=O)Nc1ccc(Cl)cc1)C(=O)CNC(=O)c1ccc2ccccc2c1` stands -7.81% (inactive); under `O=C(CSCc1ccccc1)Nc1ccccc1`, -3.8% (inactive).
Under `CSC(=S)N/N=C/c1c[nH]c2ccccc12` stands 43.5% (active); under `CC1(C)CC(CCC(=O)Nc2ccccc2Cl)C(=O)O1` (stereo not drawn), 1.62% (inactive).
For `CCC1CCC2(CC1)NC(=O)N(CC(=O)Nc1ccc(OC)cc1)C2=O` (stereo not drawn) the value was -4.33% (inactive); for `CCC(C)(C)NC(=O)CN(C(=O)CCC(=O)Nc1cc(C)ccn1)c1ccc2c(c1)OCCO2`, 17.4% (inactive); for `COc1ccc(-c2cc(-c3ccc(N)cc3)nc(N)c2C#N)cc1OC`, 41% (active).
`O=C(CCN1CCc2ccccc2C(O)(c2ccccc2)C1)c1ccc2c(c1)OCCO2` (stereo not drawn): the inhibition was 47.8% (active).
Turning to `COc1ccc(NC(=O)/C(Cl)=C(/Cl)S(=O)Cc2ccc(C)cc2)cn1` (stereo not drawn), the inhibition was 57.6% (active).
On to `COC(C/C=C/C(=O)[C@@H](C)OCc1ccccc1)OC`, for which the inhibition was 50.1% (active).
For `CC(=O)c1ccc(N2CCN(C(=O)c3ccc(Cl)c(S(=O)(=O)NC4CC4)c3)CC2)c(F)c1` the value was -5.83% (inactive); for `O=C(c1ccc2nc(N3CCOCC3)sc2c1)N1CCN(c2ccc(Cl)cc2)CC1`, 39.5% (inactive).
Under `CCN(Cc1ccccc1)S(=O)(=O)c1cc2c3c(c1)CCN3C(=O)CC2` stands -18.1% (inactive); under `O=C1N(c2ccccc2)C(=Nc2ccccc2)SC12CC2`, 13.6% (inactive).
On to `Cc1ccc(-c2noc(CCC(=O)Nc3ccccc3N3CCN(C)CC3)n2)cc1`, for which the inhibition is 10.4% (inactive).
For `COc1ccc(/C=C(\C#N)C(=O)OCC(=O)N(C)C2CCS(=O)(=O)C2)cc1` (stereo not drawn) the value was 4.8% (inactive).
With `COc1ccc(C(=O)Nc2ccccc2C(=O)N2CCN(c3ccccc3)CC2)cc1`, the inhibition is 14.5% (inactive).
As to `CC1(c2ccccc2)NC(=O)N(CC(=O)N2CC(=O)Nc3ccccc32)C1=O` (stereo not drawn), the inhibition was -7.18% (inactive).
Under `COc1ccc(Oc2cn[nH]c2-c2ccc(OC)cc2O)cc1` stands 45.7% (active); under `CCOC(=O)c1c(NC(=O)c2ccc(S(=O)(=O)N(C)CC3CCCO3)cc2)sc2c1CC(C)(C)NC2(C)C` (stereo not drawn), -10.5% (inactive); under `O=C(/C=C/c1ccc(Cl)c([N+](=O)[O-])c1)c1cccnc1`, 73.9% (active).
Under `CC(C)c1ccc(S(=O)(=O)N2CCN(C(C)C(=O)NC3CCCC3)CC2)cc1` (stereo not drawn) stands -30.5% (inactive).
For `CCC(C)N(C(=O)Cn1nc(C)c([N+](=O)[O-])c1C)C1CCS(=O)(=O)C1` (stereo not drawn) the value was 2.63% (inactive).
For the compound `CCc1ccc(C(=O)NN=C2CCCCCC2)s1`, the inhibition was -0.295% (inactive).
In the case of `COc1cc(/C=N/NC(=O)CCc2n[nH]c(=O)[nH]c2=O)ccc1O`, the inhibition is 5.01% (inactive).
Under `COc1cc(/C=N/NC(=O)c2ccccc2)ccc1OS(=O)(=O)c1ccccc1` stands 43.1% (active); under `C=CCn1c(C2CC(=O)N(c3ccc(C)cc3)C2)nc2ccccc21` (stereo not drawn), 0.772% (inactive).
